# Screening data as filed in PubChem.
# Hits are enriched below; roughly 7.7% of the tested compounds scored in any of these assays.
# HCMV inh: qHTS Assay for inhibitors of the human cytomegalovirus (HCMV). HFF cells, HCMV-luciferase reporter, 72 h; hits give low values. 410,000 compounds, 4.5% hits. activity change, negative = inhibition, % at 57.5 µM; in the data active = activity change below about -60%; inconclusive = no clear call, values can overlap the other calls; inactive = above about -39%
#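 HFF cells seeded 16 h at 37C, treated with compounds, infected with luciferase-reporter HCMV at MOI 1 PFU/cell; luciferase read at 72 h post infection, normalized to buffer-only and Salinomycin controls.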
# FMDV antiviral: High Throughput Screening for Foot and Mouth Disease Virus Antivirals | FMDV antiviral cell-based qHTS | AID 1159524, 2015 | 410,000 compounds, 1.2% hits | Potency, µM (titrated, usually from 57.9 µM), for inactives: at the top dose activity change, negative = inhibition, actives largely listed as inhibitors; calls by dose curve; tested in HEK293T cells; also: read-out not given here; potency is read from the fitted curve at half-maximal effect; nearly all actives have a fitted effect of over 45% in size
# Sm TGR block: qHTS Assay for the Inhibitors of Schistosoma Mansoni Peroxiredoxins; Schistosoma mansoni thioredoxin glutathione reductase (TGR), Q962Y6; Potency, µM (series often up to 114 µM), for inactives: at the top dose activity change, negative = inhibition, usual class: inhibitors; 360,000 compounds, 3% hits; purified TGR, DTNB reduction, TNB absorbance 405 nm; AID 485364, 2010; also: potency is read from the fitted curve at half-maximal effect; nearly all actives have a fitted effect of over 60% in size
#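 Kinetic colorimetric format: TGR-catalysed, NADPH-driven DTNB reduction monitored via TNB absorbance. Enzyme dispensed at 20 nM; compound exposure 15 min at room temperature before reaction start.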
# RE007 growth inh: qHTS Assay for Inhibitors of the HIV-1 protein Vpr | S. pombe RE007 Vpr strain, BacTiter-Glo ATP luminescence, 24 h | Potency, µM (titrated, usually from 92.2 µM), without a hit: top-dose activity change, negative = less growth, hits mostly inhibitors | 360,000 compounds, 0.21% hits; active = well fitted falling curve with a large enough effect; inconclusive = small, poorly fitted or top-dose-only effect; inactive = no such curve, though single readings can be large or run the other way; also: potency is read from the fitted curve at half-maximal effect; nearly all actives have a fitted effect of over 50% in size
#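 Fission yeast strain RE007, carrying one chromosomally integrated HIV-1 vpr copy, was seeded at OD 0.01 in PMG+AL medium with 23 nL pinned compound. After 24 h at 30 °C and 99% humidity, viability was read by BacTiter-Glo luminescence.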
# Tb PYK inh: qHTS of Trypanosoma Brucei Inhibitors. 410,000 compounds, 0.12% hits. TbPYK enzyme, Kinase-Glo Plus ATP luminescence, 45 min. Potency, µM (series often up to 76.8 µM), inactives show at the top dose activity, negative = inhibition, most hits filed as inhibitors. AID 624173, 2012; also: potency is read from the fitted curve at half-maximal effect; nearly all actives have a fitted effect of over 50% in size
#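 T. brucei PYK with substrate was exposed to pin-transferred compounds across a concentration series, then started with 130 uM ADP (final). After 45 min at room temperature, Kinase-Glo Plus luminescence was read, normalized and curve-fitted.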
# FBPA Giardia inh: qHTS Assay for Inhibitors of Fructose-1,6-bisphosphate Aldolase from Giardia Lamblia. A8B2U2. purified Giardia FBPA. Potency, µM (highest dose often 59.6 µM), for the others: top-dose activity, negative = inhibition, hits mostly inhibitors. 290,000 compounds, 0.71% hits; also: potency is read from the fitted curve at half-maximal effect; nearly all actives have a fitted effect of over 55% in size
# Target sequence (A8B2U2 whole entry, looked up): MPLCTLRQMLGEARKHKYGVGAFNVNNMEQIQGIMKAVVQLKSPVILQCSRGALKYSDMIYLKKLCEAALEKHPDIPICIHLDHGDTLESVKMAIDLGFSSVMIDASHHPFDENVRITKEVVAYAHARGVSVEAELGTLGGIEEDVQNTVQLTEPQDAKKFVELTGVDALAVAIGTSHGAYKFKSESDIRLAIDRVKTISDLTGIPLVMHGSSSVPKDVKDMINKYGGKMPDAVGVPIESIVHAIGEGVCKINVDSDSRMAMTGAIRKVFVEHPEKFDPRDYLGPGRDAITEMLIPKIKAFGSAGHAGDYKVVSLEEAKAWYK
#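 Giardia FBPA (40 nM reagent) was preincubated 10 min at RT with compound (up to 57.5 uM final), then substrate plus GAPDH/TPI/NAD/arsenate coupling system with diaphorase/resazurin was added; resorufin fluorescence (525/598 nm) was read after 20 min.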
# Starred values were filed as active, the others as inactive; u = inconclusive; x = no result given; [ ] = another dose, or the depositor's remark. Unless noted, calls follow the shape of the dose curve; as a rule, active = well fitted curve in the direction sought with a large enough effect; inconclusive = small, poorly fitted or top-dose-only effect, or another doubt; inactive = no such curve, though single readings can be large; an effect the other way counts as inactive or inconclusive. % is scaled to controls: 0 for no effect and ±100 for the full control effect.
SMILES,HCMV inh,FMDV antiviral,Sm TGR block,RE007 growth inh,Tb PYK inh,FBPA Giardia inh
O=C(CCl)N1c2ccccc2OCC1c1ccccc1 (centres undefined),-62*,18µM*,3.2µM*,-26%,1%,u
Cc1ccccc1CN1CCN(C(=O)CC(C)C)CC1,-9,-3%,50µM*,5%,12%,-29%
COc1cc(CNC(=O)c2sc3ncccc3c2-n2cccc2)cc(OC)c1OC,-18,-30%,1%,x,0%,x
COc1cc2c(cc1OC)C(c1c(O)n(CCc3ccccc3)c(=S)[nH]c1=O)NCC2 (centres undefined),-64*,5%,1%,2%,-1%,5%
CCOC(=O)c1cnc(-n2[nH]c(C)cc2=O)[nH]c1=O,-16,3%,-11%,-5%,-9%,u
Cc1ccc(C(=O)C(c2ccccc2)N2Cc3ccccc3C2=N)cc1 (centres undefined),x,32µM*,-6%,13%,-1%,u
CC1(C)N=C(SCC(=O)Nc2ccc(Cl)cc2Cl)C(c2ccccc2)=N1,3,u,-6%,-2%,-1%,1%
CS(=O)(=O)N1N=C(c2ccco2)CC1c1ccc(Cl)cc1Cl (centres undefined),37,-6%,28µM*,23%,10%,-3%
Cc1cccc(NC(=O)C2CCCC2)c1,-8,45%,-11%,11%,2%,-3%
Cc1cc(/C=N/NC(=O)c2ccncc2)c(C)n1-c1ccccc1,-25,39%,-10%,26%,2%,-17%
CCN(CC)c1ccc2nc3ccccc3[n+](CC)c2c1,x,7.9µM*,u,2.8µM*,u,-14%
CCSc1ncc(Cl)c(C(=O)Nc2ccc(S(=O)(=O)N(C)c3ccccc3)cc2)n1,-22,-5%,13%,x,1%,x
COc1ccc([N+](=O)[O-])cc1NC(=O)C(C)OC(=O)/C=C/c1ccco1 (centres undefined),-8,u,50µM*,x,-13%,0%
O=C(N/N=C/c1ccccc1)c1ccc2c(c1)OCO2,u,-11%,9%,-9%,-2%,-6%
COc1ccc2[nH]c(=O)c(CN(Cc3nnnn3Cc3ccccc3)CC3CCCO3)cc2c1 (centres undefined),-6,x,0%,15%,-1%,-12%
CCCCOc1ccc(C(=O)OCC(=O)NC2CCCC2)cc1,-100*,-25%,4%,8%,-1%,-6%
Cc1ccc(C2C(C(=O)c3sc(C)nc3C)=C(O)C(=O)N2CCN(C)C)o1 (centres undefined),30,9%,45µM*,11%,-4%,-15%
Cc1sc2nc(C3CC3)nc(SCC(=O)NCc3ccco3)c2c1C,7,x,u,3%,0%,12%
Cc1ccnc(NC(=O)c2cccc(S(=O)(=O)N3CCN(c4ccccc4)CC3)c2)c1,25,u,-2%,-24%,6%,x
O=C(NC(=S)Nc1ccc(N2CCOCC2)cc1)c1cccc(Cl)c1,20,-12%,22µM*,2%,-7%,0%
Cc1ccc(C(=O)N[C@H](C(=O)Nc2cccc(S(=O)(=O)N3CCOCC3)c2)C(C)C)cc1,-13,3%,x,13%,2%,x
O=C1CCC[C@@H](C2=CCCCC2=O)C1,x,x,x,x,x,2%[12.9 µM]
Cc1cc2c(cc1S(=O)(=O)N(C)CC(=O)Nc1cccc(C#N)c1)OCC(=O)N2,-3,0%,7%,x,6%,x
Cc1nc2sc(C(c3ccco3)N3CCN(C(c4ccccc4)c4ccccc4)CC3)c(O)n2n1 (centres undefined),-32,-48%,u,6%,-8%,-8%
Cc1cnc(-n2ncc(C(=O)NCCc3cccnc3)c2C)nc1-c1ccc(F)cc1,x,6%,x,x,x,x
SMILES,HCMV inh,FMDV antiviral,Sm TGR block,RE007 growth inh,Tb PYK inh,FBPA Giardia inh
COc1ccc(C2CC(C(F)(F)F)n3nc(C(=O)NCc4c(C)nn(C)c4C)c(Cl)c3N2)cc1 (centres undefined),-86*,x,-1%,-5%,2%,22%
O=c1cccccc1NCc1ccccc1,-33,47%,35µM*,-15%[3.69 µM],x,8.9µM*
O=C(CN1C(=O)C2(SCC(=O)N2c2cccc(Cl)c2)c2ccccc21)NC1CCCCC1 (centres undefined),17,0%,3%,x,-1%,x
N=c1n(CC(=O)c2ccc([N+](=O)[O-])cc2)c2ccccc2n1Cc1ccccc1Cl,u,28µM*,-5%,3%,-5%,7%
Cc1ccc(-c2nc3c(c(=O)[nH]c(=O)n3Cc3ccccc3)n2C)o1,u,27%,3.5µM*,-3%,-15%,-23%
CC1=C(C#N)C(/C=N/OCc2ccc(F)cc2Cl)CC(=O)N1 (centres undefined),-80*,44%,6%,-6%,-10%,3%
Cc1cc(C(C)(C)C)ccc1OCCn1ccnc1,-33,-27%,-1%,-2%,30%,-27%
CCC(=O)N(CC)C1=C(O)c2ccccc2C(=O)C1=O,-105*,-24%,0.28µM*,u,u,7.9µM*
CC[n+]1c(/C=C/Nc2ccccc2)sc2ccccc21,-16,-20%,-2%,u,-9%,-2%
CCOc1cc(CN2CCC(n3nccc3NC(=O)C3CC3)CC2)ccc1O,0,11%,40µM*,2%,8%,0%
COc1ccc(S(=O)(=O)N(CCCN2CCCC2=O)Cc2cc3cc(C)c(C)cc3[nH]c2=O)cc1,-17,-24%,3%,0%,0%,15%
CC(=O)c1ccc(-c2ccc(C(=O)NC3CCCCCC3)o2)cc1,-20,12%,22µM*,22%,7%,-20%
O=CNc1ccc(OC(=O)c2cncc(Br)c2)cc1,-6,-13%,3%,15%,-3%,0%
Cc1ccc2c(c1)N(CCC(=O)NC(C)C)C(=O)CO2,-76*,0%,-4%,5%,1%,4%
Cc1ccc(S(=O)(=O)N(CC(=O)N2CCCCCC2)c2ccccc2F)cc1,-62*,29%,8%,7%,3%,x
Cc1cc(C)c(Cn2c(=O)n(-c3ccccc3Cl)c(=O)c3c(C)c(C(=O)N(C)C)sc32)c(C)c1,14,-24%,6%,x,2%,x
Cc1cccn2c(=O)c(C(=O)NCCc3ccccc3)cnc12,45,-20%,2%,x,0%,x
COCCn1cnnc1SCC(=O)Nc1cccc(S(=O)(=O)N2CCCCCC2)c1,-19,3%,3%,-5%,0%,0%
CC(NC(=O)c1ccccc1Cl)c1ccc(-n2ccnc2)cc1 (centres undefined),-4,2%,x,7%,-4%,x
CC(=O)Oc1ccc(C2(c3ccc(OC(C)=O)cc3)Oc3ccccc3NC2=O)cc1,x,x,x,x,-5%,x
COc1cc(/C=C/c2cc(C(F)(F)F)[nH]c(=O)n2)cc(OC)c1OC,-97*,u,x,3%,-3%,2%
COc1cccc(Cn2c(NCc3ccco3)nc3c2c(=O)n(C)c(=O)n3C)c1,-98*,u,-29%,22%,-17%,-8%
Cc1ccc(NC(=O)Cn2nnc(-c3nc(-c4ccncc4)no3)c2N)c(C)c1,10,-11%,5%,x,1%,x
CN(C)c1ccc(N=Nc2ccccc2C(=O)OCC(=O)NCC2CCCCC2)cc1,-61*,-12%,-16%,8%,-5%,-3%
